Here are results for six molecules from PubChem BioAssay.

Experiment [1] is described as follows: E. coli DRC41 culture turbidity changes, primary screen, E. coli filamentation inducer project, strain DRC41, OD650, 48 h (AID 1152).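 Further: E. coli MC1000 strain DRC41 lacking acrAB efflux pump and sulA.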 Particulars: E. coli DRC41 (acrAB sulA), higher = more signal, called active from +8 up or from −8 down.
The nature of experiment [2]: small-molecule binders of probe aLefty1, primary screen, biochemical, small-molecule microarray, 635/667 nm fluorescence (AID 1153).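 Further: score merges spot fluorescence with signal-to-noise ratio from the scanned slide images.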 The following applies: higher = more signal.
Experiment [3] can be described thus: PSAC antagonists in infected red cells, primary screen, cell-based, P. falciparum Indochina, OD700, 1 h (AID 1154). The following applies: P. falciparum Indochina infected RBC osmotic lysis, higher = more signal, called active from +8 up or from −8 down.
Experiment [4] in a line: PSAC antagonists in infected red cells, primary screen, cell-based, P. falciparum Indochina, OD700, 2 h (AID 1155).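 Further: lysis reports solute entry through the parasite surface anion channel PSAC; channel blockers reduce lysis of infected cells.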 The following applies: P. falciparum Indochina infected erythrocytes, osmotic lysis OD700; higher = more signal, called active from +8 up or from −8 down.
The nature of experiment [5]: osmotic lysis modulators in infected erythrocytes, primary screen, PSAC antagonist project, cell-based, P. falciparum Indochina, OD700, 3 h (AID 1156). The following applies: higher = more signal, called active from +8 up or from −8 down.
The nature of experiment [6]: PSAC antagonists in infected red cells, primary screen, cell-based, P. falciparum Indochina, OD700, 18 h (AID 1157). The following applies: P. falciparum Indochina infected erythrocytes, osmotic lysis OD700, 18 h; higher = more signal, called active from +8 up or from −8 down.
The nature of experiment [7]: modulators of S6 phosphorylation in cells, primary screen, cell-based, A549, cytoblot, luminescence, serum-stimulated (AID 1158).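 Further: serum-stimulated A549 lung adenocarcinoma cells; signal is phosphorylated S6 detected by cytoblot immunostaining with HRP secondary.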 The following applies: A549 phospho-S6 cytoblot, 5 h, higher = more signal.
In experiment [8] the target is NADPH oxidase 2 (Homo sapiens) (UniProt P04839). The experiment in a line: NOX2-dependent H2O2 signal modulators, primary screen, NOX inhibitor project, cell-based, HEK293-NOX2, PMA-stimulated, Amplex Red fluorescence (AID 1159). Further: test concentration not given here. Particulars: 45 min, higher = more signal, called active from +8 up or from −8 down.
The target of experiment [9] is NADPH oxidase 4 (Homo sapiens) (UniProt Q9NPH5). Description: NOX4-dependent H2O2 signal modulators, primary screen, NOX inhibitor project, cell-based, HEK293-NOX4, tetracycline-induced, Amplex Red fluorescence (AID 1160). The following applies: 45 min, higher = more signal, called active from +8 up or from −8 down.
The target of experiment [10] is NADPH oxidase 5 (Homo sapiens) (UniProt Q96PH1). Description: NOX5-dependent H2O2 signal modulators, primary screen, NOX inhibitor project, cell-based, HEK293-NOX5, Amplex Red fluorescence (AID 1161). The following applies: HEK293-NOX5, ionomycin, 45 min, higher = more signal.
Experiment [11] in a line: A549 cell viability effects, profiling panel, calcein-AM fluorescence, 48 h, basal (AID 1162). Further: test concentration not given here. Particulars: higher = more signal.
The nature of experiment [12]: adipocyte viability effects, profiling panel, cell-based, 3T3-L1 adipocytes, calcein-AM fluorescence, 48 h, basal (AID 1163). Further: test concentration not given here. Particulars: 3T3-L1 adipocytes viability, higher = more signal.
Experiment [13] is described as follows: HepG2 cell viability effects, profiling panel, calcein-AM fluorescence, 48 h, basal (AID 1164). Further: test concentration not given here. The following applies: higher = more signal.
Experiment [14] can be described thus: MM1S cell viability effects, profiling panel, calcein-AM fluorescence, 48 h, basal (AID 1165).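 Further: viability of MM1S multiple myeloma cells under basal unstimulated conditions; test concentration not given here.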 Particulars: higher = more signal.
Experiment [15] in a line: basal RPMI8226 viability, no added stimulus, profiling panel, cell-based, calcein-AM fluorescence, 48 h, PK04 Diversity Set (AID 1166).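 Further: cells grown under basal conditions without added stimulus; test concentration not given here.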 Particulars: RPMI8226 myeloma viability, higher = more signal.
Experiment [16] in a line: basal HepG2 mitochondrial membrane potential changes, profiling panel, cell-based, JC-1 fluorescence, 24 h, 100 nL compound (AID 1167). Further: test concentration not given here. The following applies: higher = more signal.
The nature of experiment [17]: basal 3T3-L1 adipocyte mitochondrial potential changes, profiling panel, cell-based, JC-1 fluorescence, 3T3-L1 adipocytes, 24 h, 100 nL compound (AID 1168). Further: test concentration not given here. Particulars: JC-1 mitochondrial fluorescence, higher = more signal, called active from +8 up or from −8 down.
Experiment [18] is described as follows: basal RPMI8226 mitochondrial membrane potential changes, profiling panel, cell-based, JC-1 fluorescence, 24 h, 100 nL compound (AID 1169). Further: test concentration not given here. Particulars: RPMI8226 myeloma, JC-1 mitochondrial potential fluorescence, higher = more signal.
Experiment [19] can be described thus: basal MM1S mitochondrial membrane potential changes, profiling panel, cell-based, JC-1 fluorescence, 24 h, 100 nL compound (AID 1170). Further: test concentration not given here. The following applies: higher = more signal.
Experiment [20] can be described thus: A549 lung cancer cell viability effects, profiling panel, resazurin fluorescence, 24 h, PK04 Diversity Set (AID 1171). Further: test concentration not given here. Particulars: higher = more signal, called active from +8 up or from −8 down. Background: The colour change of resazurin is a common sign of viable cells or microbes.

Activity calls are given as the source filed them.

Chain of NADPH oxidase 5 (Homo sapiens) (Q96PH1 whole entry, looked up): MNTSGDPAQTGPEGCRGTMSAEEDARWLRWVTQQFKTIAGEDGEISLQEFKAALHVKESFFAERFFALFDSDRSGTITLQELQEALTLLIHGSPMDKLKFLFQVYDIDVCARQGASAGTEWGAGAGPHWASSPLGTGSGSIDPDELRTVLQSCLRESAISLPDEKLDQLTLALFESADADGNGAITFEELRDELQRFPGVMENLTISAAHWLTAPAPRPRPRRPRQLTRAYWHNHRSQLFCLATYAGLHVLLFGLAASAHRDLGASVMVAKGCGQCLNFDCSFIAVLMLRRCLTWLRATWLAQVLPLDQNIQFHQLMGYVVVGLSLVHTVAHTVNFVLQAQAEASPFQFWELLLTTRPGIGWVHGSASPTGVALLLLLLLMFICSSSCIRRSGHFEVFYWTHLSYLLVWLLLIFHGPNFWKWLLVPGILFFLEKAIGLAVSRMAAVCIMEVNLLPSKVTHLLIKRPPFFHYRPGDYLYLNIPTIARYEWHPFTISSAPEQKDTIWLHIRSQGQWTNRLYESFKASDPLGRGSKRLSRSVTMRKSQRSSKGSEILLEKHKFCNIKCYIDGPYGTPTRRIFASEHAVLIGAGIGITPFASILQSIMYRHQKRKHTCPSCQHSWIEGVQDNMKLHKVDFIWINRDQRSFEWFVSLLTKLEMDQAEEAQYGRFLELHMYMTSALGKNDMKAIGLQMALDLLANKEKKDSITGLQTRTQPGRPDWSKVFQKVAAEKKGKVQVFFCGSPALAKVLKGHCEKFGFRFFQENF
Chain of NADPH oxidase 2 (Homo sapiens) (P04839 whole entry, looked up): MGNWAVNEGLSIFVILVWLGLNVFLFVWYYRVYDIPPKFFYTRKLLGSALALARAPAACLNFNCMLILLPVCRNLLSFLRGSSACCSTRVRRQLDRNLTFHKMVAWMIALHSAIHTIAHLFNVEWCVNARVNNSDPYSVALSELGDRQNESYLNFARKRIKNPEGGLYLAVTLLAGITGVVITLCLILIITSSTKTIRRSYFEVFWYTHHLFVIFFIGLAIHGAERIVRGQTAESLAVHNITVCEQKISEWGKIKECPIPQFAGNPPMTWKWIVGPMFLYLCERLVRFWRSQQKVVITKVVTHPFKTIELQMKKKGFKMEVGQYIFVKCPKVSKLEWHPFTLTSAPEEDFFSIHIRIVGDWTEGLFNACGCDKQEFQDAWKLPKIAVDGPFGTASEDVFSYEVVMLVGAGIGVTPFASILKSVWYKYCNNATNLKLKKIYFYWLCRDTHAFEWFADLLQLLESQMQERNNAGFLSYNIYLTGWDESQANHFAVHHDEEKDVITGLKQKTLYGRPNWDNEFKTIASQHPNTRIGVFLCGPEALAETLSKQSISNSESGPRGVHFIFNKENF
Chain of NADPH oxidase 4 (Homo sapiens) (Q9NPH5 whole entry, looked up): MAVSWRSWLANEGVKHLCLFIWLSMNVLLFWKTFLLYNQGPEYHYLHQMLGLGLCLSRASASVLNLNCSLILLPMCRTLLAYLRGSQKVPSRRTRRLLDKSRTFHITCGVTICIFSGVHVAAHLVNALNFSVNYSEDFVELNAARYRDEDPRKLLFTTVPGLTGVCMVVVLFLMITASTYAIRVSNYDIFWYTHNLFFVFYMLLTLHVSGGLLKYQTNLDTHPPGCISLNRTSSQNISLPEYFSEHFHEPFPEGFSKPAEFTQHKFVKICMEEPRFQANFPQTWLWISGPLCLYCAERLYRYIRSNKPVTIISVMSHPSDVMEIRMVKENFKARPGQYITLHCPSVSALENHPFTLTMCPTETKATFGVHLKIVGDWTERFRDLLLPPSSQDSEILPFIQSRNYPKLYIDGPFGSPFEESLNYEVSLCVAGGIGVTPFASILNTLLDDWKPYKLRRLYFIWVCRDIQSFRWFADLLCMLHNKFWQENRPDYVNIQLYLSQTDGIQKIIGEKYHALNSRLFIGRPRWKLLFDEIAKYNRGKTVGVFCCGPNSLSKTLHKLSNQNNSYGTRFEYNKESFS

As for `CCCC[C@@H]1C[C@H]1[C@@H](NC(=O)c1ccccc1)c1ccccc1`, the z-score in [1] was -1.39 (inactive); in experiment [3], 0.713 (inactive); in experiment [4], 0.803 (inactive); in experiment [5], 0.13 (inactive); in experiment [6], 0.888 (inactive); in [7], -0.943. Further, the z-score in experiment [8] is -0.289 (inactive); in [9], -1.21 (inactive); in [10] it was 1.98; in experiment [11], -1.2; in experiment [12], -0.902; in experiment [13], -1.02. In addition, the z-score was -1.43 in experiment [14]; -1.48 in [15]; -2.36 in [16]; -1.07 (inactive) in experiment [17]; 0.203 in [18]; -1.25 in experiment [19]. Also, in [20], the z-score is -0.324 (inactive). This molecule displayed a composite z-score in experiment [2] of 1.43.

On to `[N-]=[N+]=NCc1ccccc1C[C@]1(C(=O)NCc2ccccc2)COC(c2ccc(OCCCO)cc2)=N1`, for which the z-score was 0.104 (inactive) in [1]; 28.9 (active) in experiment [3]; 24.6 (active) in [4]; 4.42 (inactive) in experiment [5]; 2.78 (inactive) in experiment [6]; -0.153 in [7]. The z-score in experiment [8] was -2.28 (inactive); in [9], -0.958 (inactive); in experiment [10], -1.81; in experiment [11] it was -2.45; in [12], -0.679; in [13], -3.8. In addition, the z-score in [14] was -3.38; in experiment [15], -4.32; in experiment [16], 0.762; in [17], 0.768 (inactive); in experiment [18], -0.891; in experiment [19], -2.3. Further, the z-score in experiment [20] was -1.42 (inactive). In experiment [2], this molecule showed a composite z-score of -0.373.

With `C=C(COC)/C(=C/C[C@H](OC(C)=O)c1ccccc1OCCO)c1cnc2ccccc2c1`, the z-score in experiment [1] is -0.0836 (inactive); in experiment [3], 16.9 (active); in experiment [4], 2.74 (inactive); in experiment [5] it was 0.661 (inactive); in experiment [6], 0.799 (inactive); in experiment [7], -0.177. For the same molecule, the z-score in [8] is -1.79 (inactive); in [9], -0.0686 (inactive); in experiment [10], -0.854; in [11], 0.406; in experiment [12] it was -0.309; in experiment [13], -0.738. Moreover, the z-score in experiment [14] was -2.08; in experiment [15], -1.32; in [16] it was 1.4; in experiment [17] it was -1.34 (inactive); in experiment [18] it was -0.439; in experiment [19], -0.62. Besides, the z-score in experiment [20] is -0.0424 (inactive). In [2], this molecule gave a composite z-score of -0.0779.

Take `COc1ccc([Si](C)(C)[C@@H]2[C@@H](CCO)O[C@]3(C(=O)N(Cc4cccc(N5CCCCC5=O)c4)c4ccccc43)[C@H]2C)cc1`: the z-score is -0.402 (inactive) in [1]; 5.77 (inactive) in [3]; 2.69 (inactive) in [4]; 0.703 (inactive) in experiment [5]; 2 (inactive) in experiment [6]; -0.549 in [7]. Further, the z-score in experiment [8] was -2.79 (inactive); in experiment [9], -0.322 (inactive); in [10], 1.54; in [11] it was -0.86; in experiment [12], 0.161; in [13], -1.7. Further, the z-score in experiment [14] was -2.75; in experiment [15] it was -1.65; in [16] it was -1.94; in [17] it was 0.128 (inactive); in [18] it was -1.02; in experiment [19] it was -1.43. In addition, the z-score in [20] is -0.55 (inactive). For the same molecule, in experiment [2], the composite z-score came out at 0.236.

On to `C=CCN1Cc2ccccc2C[C@@]2(COC(c3ccc(OCCCO)cc3)=N2)C1=O`, for which the z-score in experiment [1] was 0.754 (inactive); in experiment [3], 22.7 (active); in [4], 5.46 (inactive); in experiment [5], 5.11 (inactive); in [6], 0.985 (inactive); in [7], -0.14. Also, the z-score was -5.73 (inactive) in experiment [8]; -1.35 (inactive) in experiment [9]; -3.28 in experiment [10]; 0.386 in [11]; 0.72 in experiment [12]; 0.741 in experiment [13]. In addition, the z-score in experiment [14] was -3.59; in experiment [15], -2.52; in experiment [16], 1.32; in experiment [17], 0.94 (inactive); in [18] it was -0.988; in [19], -2.19. Moreover, the z-score in [20] is -1.56 (inactive). The molecule also displayed a composite z-score in experiment [2] of 0.121.

Consider `C[N+](C)(C)CCCC[C@@H]1NC(=O)[C@H]2C[C@@H](C(=O)O)[C@@H](c3cccc(OCCO)c3)N2C1=O`, for which the z-score was -0.0215 (inactive) in [1]; 1.15 (inactive) in [3]; 0.729 (inactive) in [4]; -1.43 (inactive) in experiment [5]; 0.252 (inactive) in experiment [6]; 0.743 in [7]. Moreover, the z-score is 0.114 (inactive) in [8]; 0.0916 (inactive) in [9]; 0.986 in experiment [10]; 0.244 in experiment [11]; -0.552 in [12]; 0.438 in experiment [13]. For the same molecule, the z-score is 0.797 in [14]; 0.91 in [15]; 2.37 in experiment [16]; -0.448 (inactive) in experiment [17]; -0.741 in experiment [18]; -0.631 in experiment [19]. Further, the z-score in experiment [20] is -0.141 (inactive). This molecule also registered a composite z-score in experiment [2] of 1.69.
